Measurements from PubChem BioAssay (NCI).
Compounds without any hit were thinned out: in the full panel of roughly 79,000, 15% have a hit. The source made the active and inactive calls. Rule as the data show it: active = growth inhibition above about 70%; inactive = the rest.

How the values were obtained:
[1] = NCI Yeast Anticancer Drug Screen. Data for the wt2 strain (AID 169);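 also: 0% = growth of vehicle-treated yeast cultures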; conditions: S. cerevisiae wt2 strain growth inhibition, stronger effect = higher value
Method in brief: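 Treated yeast vs. vehicle-treated yeast: growth inhibition determined.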

[2] = NCI Yeast Anticancer Drug Screen. Data for the mlh1 strain (AID 171);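 also: 0% = growth of vehicle-treated control cultures of the same strain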; conditions: S. cerevisiae mlh1 strain growth inhibition, stronger effect = higher value
Method in brief: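 A yeast strain with a defined genetic lesion serves as the test organism. Cultures receive compound or vehicle, and growth is measured.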

[3] = NCI Yeast Anticancer Drug Screen. Data for the sgs1 strain (AID 173);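 also: 0% = growth of vehicle-only control cultures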; conditions: S. cerevisiae sgs1 mutant, stronger effect = higher value
Method in brief: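 A genetically defined yeast mutant is incubated with the test compound, and its growth is compared to that of the same strain given vehicle.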

[4] = NCI Yeast Anticancer Drug Screen. Data for the mlh1 rad18 strain (AID 175); conditions: S. cerevisiae mlh1 rad18 strain growth inhibition, stronger effect = higher value
Method in brief: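 Steps: expose repair-defective yeast to compound; measure growth; express inhibition against vehicle-treated controls.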

[5] = NCI Yeast Anticancer Drug Screen. Data for the rad18 strain (AID 177); conditions: S. cerevisiae rad18 mutant growth inhibition, stronger effect = higher value
Method in brief: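 Measured value is growth inhibition of a yeast strain bearing a DNA repair alteration, referenced to vehicle-treated cells.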

[6] = NCI Yeast Anticancer Drug Screen. Data for the rad52 strain (AID 147);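 also: 0% = growth of vehicle-treated control cultures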; conditions: S. cerevisiae rad52 mutant growth inhibition, stronger effect = higher value
Method in brief: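 Here a repair-compromised yeast strain receives each compound; its growth is then quantified and normalised to vehicle-only controls.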

[7] = NCI Yeast Anticancer Drug Screen. Data for the wt1 strain (AID 149);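 also: 0% = growth of vehicle-treated wt1 cultures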; conditions: S. cerevisiae wt1 strain (SPY 50644) growth inhibition, stronger effect = higher value
Method in brief: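 Readout: yeast growth inhibition, normalised to vehicle controls, in the wt1 strain exposed to test compounds.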

[8] = NCI Yeast Anticancer Drug Screen. Data for the rad50EPP+ strain (AID 151);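 also: 0% = growth of vehicle-treated control cultures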; conditions: S. cerevisiae rad50 mutant strain, stronger effect = higher value
Method in brief: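 Read-out is yeast growth inhibition relative to vehicle; cells used were the rad50EPP+ strain.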

[9] = NCI Yeast Anticancer Drug Screen. Data for the mgt1 strain (AID 153); conditions: S. cerevisiae mgt1 mutant growth inhibition, stronger effect = higher value
Method in brief: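 Measured: inhibition of mgt1 yeast growth by compound, normalized to vehicle-treated cultures.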

[10] = NCI Yeast Anticancer Drug Screen. Data for the rad50 strain (AID 155);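 also: 0% = growth of vehicle-only cultures of the same strain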; conditions: S. cerevisiae rad50 strain growth inhibition, stronger effect = higher value
Method in brief: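 Compounds were tested on a yeast strain with an engineered DNA damage repair alteration; the reported value is growth inhibition normalised to vehicle treatment.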

[11] = NCI Yeast Anticancer Drug Screen. Data for the mec2-1 strain (AID 157); conditions: S. cerevisiae mec2-1 strain, stronger effect = higher value
Method in brief: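 Using mec2-1 yeast: add compound, measure growth, express inhibition versus vehicle-treated cultures.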

[12] = NCI Yeast Anticancer Drug Screen. Data for the rad14 strain (AID 159);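 also: 0% = growth of vehicle-treated control cultures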; conditions: S. cerevisiae rad14 strain growth inhibition, stronger effect = higher value
Method in brief: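 Compound-treated yeast with a defined DNA-repair lesion; growth inhibition normalised to vehicle-treated cultures.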

[13] = NCI Yeast Anticancer Drug Screen. Data for the sgs1 mgt1 strain (AID 161);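 also: 0% = growth of cultures given vehicle only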; conditions: S. cerevisiae sgs1 mgt1 strain, stronger effect = higher value
Method in brief: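 Percent growth inhibition was derived by comparing compound-exposed mutant yeast with vehicle-exposed cultures. The strain carries alterations in DNA damage repair.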

[14] = NCI Yeast Anticancer Drug Screen. Data for the CLN2oe strain (AID 163);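 also: 0% = growth of vehicle-only control cultures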; conditions: S. cerevisiae CLN2oe strain, stronger effect = higher value
Method in brief: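 Whole-cell yeast growth assay. A strain engineered for altered cell-cycle control received compound, and inhibition relative to vehicle-treated cultures was recorded.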

[15] = NCI Yeast Anticancer Drug Screen. Data for the cln2 rad14 strain (AID 165);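 also: 0% = growth equal to vehicle treated cultures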; conditions: S. cerevisiae cln2 rad14 strain, stronger effect = higher value
Method in brief: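 Yeast strain cln2 rad14, bearing defects in cell cycle control and DNA repair, serves as the test system; values reflect growth inhibition compared with vehicle.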

[16] = NCI Yeast Anticancer Drug Screen. Data for the bub3 strain (AID 167); conditions: S. cerevisiae bub3 mutant strain, stronger effect = higher value
Method in brief: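 Growth of a checkpoint-deficient yeast mutant is measured after compound exposure. Values represent inhibition relative to vehicle.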

[17] = at 5.0 µM (retest, dose inferred, filed as 0.5)
[18] = at 50.0 µM (retest, dose inferred, filed as 5.0)

Measured: growth inhibition

BrCC[P+](c1ccccc1)(c1ccccc1)c1ccccc1
inactive: [1]; at 1.2 µM -15% | [1]; at 3.7 µM -5% | [1]; at 11.0 µM 15% | [2]; at 1.2 µM -38% | [2]; at 3.7 µM -70% | [2]; at 11.0 µM 28% | [3]; at 1.2 µM -35% | [3]; at 3.7 µM -56% | [3]; at 11.0 µM -40% | [4]; [17] 5% | [5]; at 1.2 µM -59% | [5]; at 3.7 µM -42% | [5]; at 11.0 µM 54%
active: [1]; at 33.0 µM 88% | [1]; at 100.0 µM 95% | [2]; at 33.0 µM 93% | [2]; at 100.0 µM 97% | [3]; at 33.0 µM 89% | [3]; at 100.0 µM 94% | [4]; [18] 96% | [4]; at 50.0 µM 83.6% | [5]; at 33.0 µM 95% | [5]; at 100.0 µM 95%

CC(C)(Br)C(=O)/C=C/c1ccc(Cl)c(Cl)c1
active: [10]; at 50.0 µM 87.4% | [13]; [18] 77% | [13]; at 50.0 µM 85.8% | [16]; at 50.0 µM 78.9% | [4]; [18] 78% | [4]; at 50.0 µM 82.8%
inactive: [6]; at 1.2 µM 2% | [6]; at 3.7 µM 3% | [6]; at 11.0 µM -1% | [6]; at 33.0 µM 2% | [6]; at 100.0 µM -4% | [7]; at 1.2 µM -2% | [7]; at 3.7 µM -1% | [7]; at 11.0 µM -3% | [7]; at 33.0 µM 0% | [7]; at 100.0 µM 1% | [8]; at 1.2 µM 4% | [8]; at 3.7 µM 3% | [8]; at 11.0 µM 3% | [8]; at 33.0 µM 3% | [8]; at 100.0 µM 3% | [9]; at 1.2 µM -4% | [9]; at 3.7 µM 0% | [9]; at 11.0 µM -1% | [9]; at 33.0 µM 0% | [9]; at 100.0 µM 0% | [10]; at 1.2 µM 4% | [10]; at 3.7 µM 3% | [10]; [17] 17% | [10]; at 11.0 µM 1% | [10]; at 33.0 µM 4% | [10]; [18] 64% | [10]; at 100.0 µM 4% | [11]; at 1.2 µM -1% | [11]; at 3.7 µM 1% | [11]; [17] 16% | [11]; at 11.0 µM -1% | [11]; at 33.0 µM 1% | [11]; [18] 49% | [11]; at 50.0 µM 48.2% | [11]; at 100.0 µM -1% | [12]; at 1.2 µM 4% | [12]; at 3.7 µM 2% | [12]; at 11.0 µM 1% | [12]; at 33.0 µM 2% | [12]; at 100.0 µM 3% | [13]; [17] 33% | [14]; at 1.2 µM -3% | [14]; at 3.7 µM -1% | [14]; at 11.0 µM -5% | [14]; at 33.0 µM 0% | [14]; at 100.0 µM 0% | [15]; [17] 7% | [15]; [18] 28% | [15]; at 50.0 µM 52% | [16]; at 1.2 µM -2% | [16]; at 3.7 µM -3% | [16]; [17] 7% | [16]; at 11.0 µM -2% | [16]; at 33.0 µM -1% | [16]; [18] 56% | [16]; at 100.0 µM -2% | [1]; at 1.2 µM -5% | [1]; at 3.7 µM -10% | [1]; at 11.0 µM -12% | [1]; at 33.0 µM -10% | [1]; at 100.0 µM -8% | [2]; at 1.2 µM -2% | [2]; at 3.7 µM -1% | [2]; at 11.0 µM -2% | [2]; at 33.0 µM 1% | [2]; at 100.0 µM 3% | [3]; at 1.2 µM -1% | [3]; at 3.7 µM -3% | [3]; at 11.0 µM 12% | [3]; at 33.0 µM 7% | [3]; at 100.0 µM 17% | [4]; [17] 27% | [5]; at 1.2 µM 3% | [5]; at 3.7 µM 6% | [5]; at 11.0 µM 3% | [5]; at 33.0 µM 7% | [5]; at 100.0 µM 50%

CC(C)[N+]([O-])(CCCNc1c2ccccc2nc2cccc([N+](=O)[O-])c12)C(C)C
inactive: [6]; at 1.2 µM 48% | [7]; at 1.2 µM 0% | [7]; at 3.7 µM 3% | [7]; at 11.0 µM 18% | [8]; at 1.2 µM 6% | [8]; at 3.7 µM 26% | [8]; at 11.0 µM 66% | [9]; at 1.2 µM 0% | [9]; at 3.7 µM 6% | [9]; at 11.0 µM 24% | [10]; at 1.2 µM 24% | [10]; at 3.7 µM 57% | [11]; at 1.2 µM 13% | [11]; at 3.7 µM 69% | [11]; [17] 68% | [12]; at 1.2 µM 50% | [14]; at 1.2 µM -3% | [14]; at 3.7 µM 2% | [14]; at 11.0 µM 42% | [16]; at 1.2 µM -14% | [16]; at 3.7 µM -8% | [16]; [17] -2% | [16]; at 11.0 µM 33% | [16]; at 50.0 µM 11.9% | [1]; at 1.2 µM 1% | [1]; at 3.7 µM 5% | [1]; at 11.0 µM 24% | [2]; at 1.2 µM 3% | [2]; at 3.7 µM 10% | [2]; at 11.0 µM 37% | [3]; at 1.2 µM 64%
active: [6]; at 3.7 µM 83% | [6]; at 11.0 µM 94% | [6]; at 33.0 µM 96% | [6]; at 100.0 µM 98% | [7]; at 33.0 µM 78% | [7]; at 100.0 µM 94% | [8]; at 33.0 µM 91% | [8]; at 100.0 µM 97% | [9]; at 33.0 µM 90% | [9]; at 100.0 µM 98% | [10]; [17] 70% | [10]; at 11.0 µM 86% | [10]; at 33.0 µM 93% | [10]; [18] 97% | [10]; at 50.0 µM 87.6% | [10]; at 100.0 µM 96% | [11]; at 11.0 µM 96% | [11]; at 33.0 µM 98% | [11]; [18] 99% | [11]; at 50.0 µM 87% | [11]; at 100.0 µM 99% | [12]; at 3.7 µM 93% | [12]; at 11.0 µM 98% | [12]; at 33.0 µM 99% | [12]; at 100.0 µM 99% | [13]; [17] 89% | [13]; [18] 98% | [13]; at 50.0 µM 93.6% | [14]; at 33.0 µM 88% | [14]; at 100.0 µM 95% | [15]; [17] 96% | [15]; [18] 99% | [15]; at 50.0 µM 96% | [16]; at 33.0 µM 90% | [16]; [18] 97% | [16]; at 100.0 µM 98% | [1]; at 33.0 µM 89% | [1]; at 100.0 µM 96% | [2]; at 33.0 µM 91% | [2]; at 100.0 µM 98% | [3]; at 3.7 µM 84% | [3]; at 11.0 µM 93% | [3]; at 33.0 µM 96% | [3]; at 100.0 µM 97% | [4]; [17] 92% | [4]; [18] 98% | [4]; at 50.0 µM 95.2% | [5]; at 1.2 µM 96% | [5]; at 3.7 µM 96% | [5]; at 11.0 µM 96% | [5]; at 33.0 µM 97% | [5]; at 100.0 µM 97%
